Assay results as given in paper PMC7862700, “An all-to-all approach to the identification of sequence-specific readers for epigenetic DNA modifications on cytosine”.

Columns and labels:
Test in all cases: DAPPL (digital affinity profiling via proximity ligation, sequencing); 10 mM Tris-HCl pH 7.5, 50 mM NaCl, 1 mM DTT, 4% glycerol, room temperature, 30 min; GST-TFs on glutathione beads, 16-mer random dsDNA library, 0.1% formaldehyde crosslink after washing; high values mean tight binding
FEV = target: T1, FEV (Homo sapiens, UniProt Q99581 1-238); settings: protein: recombinant; tags: N-terminal GST; dsDNA, one strand shown
T1 sequence: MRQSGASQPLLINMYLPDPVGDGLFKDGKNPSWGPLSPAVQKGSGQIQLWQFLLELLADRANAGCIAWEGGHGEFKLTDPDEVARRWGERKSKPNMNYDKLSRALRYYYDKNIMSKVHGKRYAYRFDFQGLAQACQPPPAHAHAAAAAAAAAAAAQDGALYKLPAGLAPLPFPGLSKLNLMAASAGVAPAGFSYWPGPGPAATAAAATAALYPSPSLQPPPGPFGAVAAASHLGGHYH
Outline: (§1)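 The binding signal reported is, for every hexamer, its read frequency for a factor over its read frequency for the tag-only sample. Reads came from pools of yeast-expressed, GST-fused human transcription factors on glutathione beads, barcoded with DNA and mixed with that sample, which were incubated with 200 nmole of a random double-stranded 16-mer DNA library in Tris/NaCl/DTT/glycerol buffer at room temperature for 30 min. After washing, the pools were crosslinked with 0.1% formaldehyde, proximity-ligated with BsaI/T4 ligase for 1 h at 37 °C, PCR-amplified and sequenced on an Illumina NextSeq500.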

ETV5 = ETV5 (Homo sapiens, UniProt P41161 1-510); settings: protein: recombinant; tags: N-terminal GST; dsDNA, one strand shown
Chain of ETV5 (P41161 whole entry): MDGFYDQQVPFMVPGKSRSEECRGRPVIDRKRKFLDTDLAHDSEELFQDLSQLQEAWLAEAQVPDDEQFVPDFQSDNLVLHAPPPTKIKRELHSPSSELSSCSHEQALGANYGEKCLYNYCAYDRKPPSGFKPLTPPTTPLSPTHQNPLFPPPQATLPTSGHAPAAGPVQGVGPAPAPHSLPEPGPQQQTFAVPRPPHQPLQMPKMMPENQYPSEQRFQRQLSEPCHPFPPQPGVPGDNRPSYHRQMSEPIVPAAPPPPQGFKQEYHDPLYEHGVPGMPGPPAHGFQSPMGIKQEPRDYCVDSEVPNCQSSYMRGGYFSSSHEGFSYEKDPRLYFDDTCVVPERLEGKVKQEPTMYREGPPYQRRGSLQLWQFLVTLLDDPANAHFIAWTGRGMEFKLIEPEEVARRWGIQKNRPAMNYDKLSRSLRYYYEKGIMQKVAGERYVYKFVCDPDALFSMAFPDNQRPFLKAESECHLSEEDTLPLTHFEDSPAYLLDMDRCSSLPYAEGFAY
Outline: as §1

HSF1 = HSF1 (Homo sapiens, UniProt Q00613 1-529); settings: protein: recombinant; tags: N-terminal GST; chain copies: 3; dsDNA, one strand shown
Chain of HSF1 (Q00613 whole entry): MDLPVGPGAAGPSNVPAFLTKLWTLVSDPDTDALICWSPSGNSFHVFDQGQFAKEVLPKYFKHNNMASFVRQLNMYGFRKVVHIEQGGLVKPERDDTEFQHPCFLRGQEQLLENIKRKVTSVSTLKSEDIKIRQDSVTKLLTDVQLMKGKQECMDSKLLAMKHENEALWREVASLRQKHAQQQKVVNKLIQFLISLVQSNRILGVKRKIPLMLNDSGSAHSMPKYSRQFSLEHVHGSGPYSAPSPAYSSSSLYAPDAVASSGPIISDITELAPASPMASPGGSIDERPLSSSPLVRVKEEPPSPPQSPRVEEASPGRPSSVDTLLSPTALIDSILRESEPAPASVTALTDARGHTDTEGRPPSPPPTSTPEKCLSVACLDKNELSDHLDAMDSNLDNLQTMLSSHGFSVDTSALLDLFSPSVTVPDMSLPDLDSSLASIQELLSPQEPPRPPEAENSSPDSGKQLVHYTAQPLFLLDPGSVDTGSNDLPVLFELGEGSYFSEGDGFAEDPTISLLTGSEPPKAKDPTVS
Outline: as §1

SPIC = target: T2, SPIC (Homo sapiens, UniProt Q8N5J4 1-248); settings: protein: recombinant; tags: N-terminal GST; dsDNA, one strand shown
T2 sequence: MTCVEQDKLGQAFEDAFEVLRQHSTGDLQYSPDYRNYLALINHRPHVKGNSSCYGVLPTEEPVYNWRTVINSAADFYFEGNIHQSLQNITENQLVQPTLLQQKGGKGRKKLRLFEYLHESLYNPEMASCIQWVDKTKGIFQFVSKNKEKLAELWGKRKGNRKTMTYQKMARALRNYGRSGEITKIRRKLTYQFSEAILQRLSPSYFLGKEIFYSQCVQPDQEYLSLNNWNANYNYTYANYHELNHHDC
Outline: as §1

ELF4 = ELF4 (Homo sapiens, UniProt Q99607 1-663); settings: protein: recombinant; tags: N-terminal GST; dsDNA, one strand shown
Chain of ELF4 (Q99607 whole entry): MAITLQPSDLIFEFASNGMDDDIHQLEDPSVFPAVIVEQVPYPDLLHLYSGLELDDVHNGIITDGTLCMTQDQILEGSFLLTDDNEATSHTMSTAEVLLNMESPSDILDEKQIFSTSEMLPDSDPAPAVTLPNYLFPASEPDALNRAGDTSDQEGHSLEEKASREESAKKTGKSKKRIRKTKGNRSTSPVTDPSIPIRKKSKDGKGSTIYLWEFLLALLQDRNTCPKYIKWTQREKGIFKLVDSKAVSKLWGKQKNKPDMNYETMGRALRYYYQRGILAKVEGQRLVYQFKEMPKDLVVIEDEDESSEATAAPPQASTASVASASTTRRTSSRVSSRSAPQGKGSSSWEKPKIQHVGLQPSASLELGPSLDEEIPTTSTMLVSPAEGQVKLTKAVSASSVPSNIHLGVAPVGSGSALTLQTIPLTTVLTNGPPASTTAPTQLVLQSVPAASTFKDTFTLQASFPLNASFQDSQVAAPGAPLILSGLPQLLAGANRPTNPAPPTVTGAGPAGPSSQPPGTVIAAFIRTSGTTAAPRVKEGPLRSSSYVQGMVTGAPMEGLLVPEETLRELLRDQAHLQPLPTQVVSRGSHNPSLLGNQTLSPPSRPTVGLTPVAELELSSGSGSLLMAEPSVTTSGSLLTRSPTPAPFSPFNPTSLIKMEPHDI
Outline: as §1

ELK4 = target: T3, ELK4 (Homo sapiens, UniProt P28324-2 1-405); settings: protein: recombinant; tags: N-terminal GST; dsDNA, one strand shown
T3 sequence: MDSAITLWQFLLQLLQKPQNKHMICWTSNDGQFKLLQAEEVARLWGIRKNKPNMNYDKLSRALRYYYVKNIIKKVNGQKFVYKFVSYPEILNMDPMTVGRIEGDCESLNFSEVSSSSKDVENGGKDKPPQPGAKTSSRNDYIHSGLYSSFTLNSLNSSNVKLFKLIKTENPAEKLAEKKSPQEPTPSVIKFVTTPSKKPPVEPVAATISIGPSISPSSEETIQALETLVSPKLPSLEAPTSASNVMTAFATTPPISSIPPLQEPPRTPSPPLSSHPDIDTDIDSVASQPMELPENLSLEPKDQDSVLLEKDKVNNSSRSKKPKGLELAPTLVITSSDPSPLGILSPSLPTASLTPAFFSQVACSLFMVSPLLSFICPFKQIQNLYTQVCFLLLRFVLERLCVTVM
Outline: as §1

ETV2 = target: T4, ETV2 (Homo sapiens, UniProt O00321 1-342); settings: protein: recombinant; tags: N-terminal GST; dsDNA, one strand shown
T4 sequence: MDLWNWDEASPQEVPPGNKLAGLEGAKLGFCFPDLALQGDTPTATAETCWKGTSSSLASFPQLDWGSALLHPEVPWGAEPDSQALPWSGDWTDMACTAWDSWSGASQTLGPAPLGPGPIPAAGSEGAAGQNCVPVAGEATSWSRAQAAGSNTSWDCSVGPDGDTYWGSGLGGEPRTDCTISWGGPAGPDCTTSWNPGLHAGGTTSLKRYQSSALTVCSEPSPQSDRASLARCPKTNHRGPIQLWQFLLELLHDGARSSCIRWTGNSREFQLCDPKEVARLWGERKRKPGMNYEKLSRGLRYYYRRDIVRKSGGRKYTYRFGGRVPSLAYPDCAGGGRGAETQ
Outline: as §1

ELF3 = target: T5, ELF3 (Homo sapiens, UniProt P78545 1-371); settings: protein: recombinant; tags: N-terminal GST; dsDNA, one strand shown
T5 sequence: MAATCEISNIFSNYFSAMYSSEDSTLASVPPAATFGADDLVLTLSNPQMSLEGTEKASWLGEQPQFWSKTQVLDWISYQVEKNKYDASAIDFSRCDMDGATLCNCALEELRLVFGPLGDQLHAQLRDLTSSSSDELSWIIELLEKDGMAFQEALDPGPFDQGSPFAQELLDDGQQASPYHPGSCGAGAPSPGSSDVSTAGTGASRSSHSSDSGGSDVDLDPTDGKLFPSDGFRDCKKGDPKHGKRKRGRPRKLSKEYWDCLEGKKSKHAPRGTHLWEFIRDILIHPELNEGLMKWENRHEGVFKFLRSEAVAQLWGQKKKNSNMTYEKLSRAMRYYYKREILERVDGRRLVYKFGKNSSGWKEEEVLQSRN
Outline: as §1

ETV1 = ETV1 (Homo sapiens, UniProt P50549 1-477); settings: protein: recombinant; tags: N-terminal GST; dsDNA, one strand shown
Chain of ETV1 (P50549 whole entry): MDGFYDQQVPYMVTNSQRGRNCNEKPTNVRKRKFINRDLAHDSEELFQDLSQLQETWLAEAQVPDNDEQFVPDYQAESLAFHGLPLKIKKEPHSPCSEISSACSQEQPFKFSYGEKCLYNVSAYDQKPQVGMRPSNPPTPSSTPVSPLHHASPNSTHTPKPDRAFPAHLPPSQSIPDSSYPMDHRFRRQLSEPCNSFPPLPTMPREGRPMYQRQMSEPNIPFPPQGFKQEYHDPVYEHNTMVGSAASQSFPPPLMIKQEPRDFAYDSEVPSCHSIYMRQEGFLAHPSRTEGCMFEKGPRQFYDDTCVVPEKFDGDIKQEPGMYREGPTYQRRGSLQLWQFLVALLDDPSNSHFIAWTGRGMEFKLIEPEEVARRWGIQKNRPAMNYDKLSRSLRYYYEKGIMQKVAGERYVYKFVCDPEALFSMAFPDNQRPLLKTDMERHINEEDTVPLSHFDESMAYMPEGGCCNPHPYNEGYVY
Outline: as §1

ERF = target: T6, ERF (Homo sapiens, UniProt P50548 1-548); settings: protein: recombinant; tags: N-terminal GST; dsDNA, one strand shown
T6 sequence: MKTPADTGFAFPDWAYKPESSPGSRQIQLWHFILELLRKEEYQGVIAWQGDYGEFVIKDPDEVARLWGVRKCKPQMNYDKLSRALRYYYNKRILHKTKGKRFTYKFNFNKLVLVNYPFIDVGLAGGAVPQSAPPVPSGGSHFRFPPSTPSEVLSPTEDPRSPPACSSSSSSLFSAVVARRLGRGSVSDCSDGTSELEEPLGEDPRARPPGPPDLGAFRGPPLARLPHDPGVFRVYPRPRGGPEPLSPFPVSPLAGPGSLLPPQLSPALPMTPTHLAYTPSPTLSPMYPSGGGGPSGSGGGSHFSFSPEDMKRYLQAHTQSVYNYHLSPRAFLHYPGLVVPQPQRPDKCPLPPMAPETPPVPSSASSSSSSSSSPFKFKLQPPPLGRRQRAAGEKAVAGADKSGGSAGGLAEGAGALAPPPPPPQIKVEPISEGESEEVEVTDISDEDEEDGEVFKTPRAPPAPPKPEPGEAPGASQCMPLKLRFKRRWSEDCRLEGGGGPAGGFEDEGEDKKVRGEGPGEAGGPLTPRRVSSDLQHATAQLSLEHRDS
Outline: as §1

ETV3L = target: T7, ETV3L (Homo sapiens, UniProt Q6ZN32 1-361); settings: protein: recombinant; tags: N-terminal GST; dsDNA, one strand shown
T7 sequence: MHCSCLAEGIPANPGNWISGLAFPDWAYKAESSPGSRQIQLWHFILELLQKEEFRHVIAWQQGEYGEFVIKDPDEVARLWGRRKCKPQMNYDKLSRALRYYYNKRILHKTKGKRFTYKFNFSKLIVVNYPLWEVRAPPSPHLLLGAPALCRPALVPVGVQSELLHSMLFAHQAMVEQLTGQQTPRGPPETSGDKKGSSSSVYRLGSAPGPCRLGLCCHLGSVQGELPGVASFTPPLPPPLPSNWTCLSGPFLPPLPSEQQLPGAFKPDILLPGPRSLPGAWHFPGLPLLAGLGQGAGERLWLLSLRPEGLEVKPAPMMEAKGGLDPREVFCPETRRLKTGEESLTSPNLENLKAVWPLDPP
Outline: as §1

ETS2 = target: T8, ETS2 (Homo sapiens, UniProt P15036 1-469); settings: protein: recombinant; tags: N-terminal GST; dsDNA, one strand shown
T8 sequence: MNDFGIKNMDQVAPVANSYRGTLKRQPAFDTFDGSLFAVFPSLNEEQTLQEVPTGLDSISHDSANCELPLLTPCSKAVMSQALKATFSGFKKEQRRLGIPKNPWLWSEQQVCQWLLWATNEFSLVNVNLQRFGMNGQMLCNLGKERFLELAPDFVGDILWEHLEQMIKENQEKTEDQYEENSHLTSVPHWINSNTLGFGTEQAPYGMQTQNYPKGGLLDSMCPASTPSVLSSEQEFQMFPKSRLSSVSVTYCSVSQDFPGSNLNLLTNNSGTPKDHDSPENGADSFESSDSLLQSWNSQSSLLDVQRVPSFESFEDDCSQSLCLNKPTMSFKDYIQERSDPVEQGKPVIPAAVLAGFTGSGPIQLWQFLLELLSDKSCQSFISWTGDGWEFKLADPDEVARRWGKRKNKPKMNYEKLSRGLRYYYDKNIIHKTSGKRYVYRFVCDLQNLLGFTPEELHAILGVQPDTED
Outline: as §1

SPDEF = target: T9, SPDEF (Homo sapiens, UniProt O95238 1-335); settings: protein: recombinant; tags: N-terminal GST; dsDNA, one strand shown
T9 sequence: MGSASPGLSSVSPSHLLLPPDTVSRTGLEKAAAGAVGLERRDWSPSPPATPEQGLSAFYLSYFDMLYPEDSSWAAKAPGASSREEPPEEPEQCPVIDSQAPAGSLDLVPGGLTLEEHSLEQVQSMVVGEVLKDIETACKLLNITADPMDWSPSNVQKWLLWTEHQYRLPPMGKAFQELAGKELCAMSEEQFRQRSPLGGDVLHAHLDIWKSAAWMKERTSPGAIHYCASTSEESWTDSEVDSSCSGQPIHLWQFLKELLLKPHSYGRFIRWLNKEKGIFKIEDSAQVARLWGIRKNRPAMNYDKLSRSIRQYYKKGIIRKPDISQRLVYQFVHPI
Outline: as §1

ETV7 = target: T10, ETV7 (Homo sapiens, UniProt Q9Y603 1-341); settings: protein: recombinant; tags: N-terminal GST; dsDNA, one strand shown
T10 sequence: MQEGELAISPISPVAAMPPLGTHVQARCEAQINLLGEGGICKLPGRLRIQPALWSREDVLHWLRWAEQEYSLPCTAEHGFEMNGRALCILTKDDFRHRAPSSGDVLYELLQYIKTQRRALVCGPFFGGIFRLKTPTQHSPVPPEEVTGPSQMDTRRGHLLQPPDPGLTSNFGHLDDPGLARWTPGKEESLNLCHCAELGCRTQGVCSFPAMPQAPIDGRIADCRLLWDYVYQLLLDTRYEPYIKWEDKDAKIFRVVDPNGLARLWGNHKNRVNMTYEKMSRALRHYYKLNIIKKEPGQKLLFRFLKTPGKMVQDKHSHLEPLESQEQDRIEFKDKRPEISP
Outline: as §1

ELF5 = target: T11, ELF5 (Homo sapiens, UniProt Q9UKW6-2 1-255); settings: protein: recombinant; tags: N-terminal GST; dsDNA, one strand shown
T11 sequence: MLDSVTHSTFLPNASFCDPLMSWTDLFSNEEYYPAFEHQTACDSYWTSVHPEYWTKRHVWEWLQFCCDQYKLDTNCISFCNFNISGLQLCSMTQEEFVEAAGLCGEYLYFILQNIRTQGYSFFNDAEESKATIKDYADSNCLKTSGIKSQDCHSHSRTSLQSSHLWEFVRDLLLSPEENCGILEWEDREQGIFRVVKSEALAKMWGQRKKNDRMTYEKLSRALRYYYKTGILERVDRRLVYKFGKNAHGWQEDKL
Outline: as §1

ETV3 = target: T12, ETV3 (Homo sapiens, UniProt P41162-2 1-143); settings: protein: recombinant; tags: N-terminal GST; dsDNA, one strand shown
T12 sequence: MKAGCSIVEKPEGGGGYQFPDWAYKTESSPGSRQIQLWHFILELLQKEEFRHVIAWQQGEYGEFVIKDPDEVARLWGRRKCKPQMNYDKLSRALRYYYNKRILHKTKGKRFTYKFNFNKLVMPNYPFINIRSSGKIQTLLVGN
Outline: as §1

ETV6 = ETV6 (Homo sapiens, UniProt P41212 1-452); settings: protein: recombinant; tags: N-terminal GST; dsDNA, one strand shown
Chain of ETV6 (P41212 whole entry): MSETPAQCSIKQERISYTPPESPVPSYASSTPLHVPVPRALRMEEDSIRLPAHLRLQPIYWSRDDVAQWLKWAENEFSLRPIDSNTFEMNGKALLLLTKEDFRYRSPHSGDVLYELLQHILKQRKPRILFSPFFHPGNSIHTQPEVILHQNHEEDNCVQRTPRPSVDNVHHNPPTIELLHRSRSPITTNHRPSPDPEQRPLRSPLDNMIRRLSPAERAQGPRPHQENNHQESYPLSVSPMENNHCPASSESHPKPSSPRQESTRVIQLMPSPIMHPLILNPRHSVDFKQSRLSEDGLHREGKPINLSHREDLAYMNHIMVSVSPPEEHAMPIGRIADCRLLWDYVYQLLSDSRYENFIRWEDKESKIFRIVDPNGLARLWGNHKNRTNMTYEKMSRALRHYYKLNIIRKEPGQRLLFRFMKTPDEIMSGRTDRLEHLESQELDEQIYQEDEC
Outline: as §1

With ACGACG the binding signal (FEV) was 1.17 fold enrichment (6-mer frequency, TF over GST control), the binding signal (ETV5) was 1.18 fold enrichment (6-mer frequency, TF over GST control) and the binding signal (HSF1) was 1.02 fold enrichment (6-mer frequency, TF over GST control). The binding signal (SPIC) was 1.05 fold enrichment (6-mer frequency, TF over GST control), the binding signal (ELF4) was 1.2 fold enrichment (6-mer frequency, TF over GST control) and the binding signal (ELK4) was 1.17 fold enrichment (6-mer frequency, TF over GST control). For the same sequence, the binding signal (ETV2) was 1.16 fold enrichment (6-mer frequency, TF over GST control), the binding signal (ELF3) was 1.17 fold enrichment (6-mer frequency, TF over GST control) and the binding signal (ETV1) was 1.01 fold enrichment (6-mer frequency, TF over GST control). The binding signal (ERF) was 1.14 fold enrichment (6-mer frequency, TF over GST control), the binding signal (ETV3L) was 1.08 fold enrichment (6-mer frequency, TF over GST control) and the binding signal (ETS2) was 1.12 fold enrichment (6-mer frequency, TF over GST control). The binding signal (SPDEF) was 1.14 fold enrichment (6-mer frequency, TF over GST control), the binding signal (ETV7) was 1.25 fold enrichment (6-mer frequency, TF over GST control) and the binding signal (ELF5) was 1.15 fold enrichment (6-mer frequency, TF over GST control). For the same sequence, the binding signal (ETV3) was 1.16 fold enrichment (6-mer frequency, TF over GST control) and the binding signal (ETV6) was 1.2 fold enrichment (6-mer frequency, TF over GST control).
